PriA SSB inh: K. pneumoniae PriA-SSBct interaction inhibition. AlphaScreen SSBct-PriA binding, biotinylated peptide. 0.6% of 430,000 active. AID 1272365. inhibition, % at 33 µM; in the data active = inhibition mostly above about 37%, no sharp cut-off; inactive = mostly below about 20%;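 note: plate controls were negative control peptide for no effect and reference peptide for full effect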
Mtb betalactam: beta-lactam sensitization of Mtb H37Rv | M. tuberculosis H37Rv growth with meropenem, percent inhibition | inhibition, % at 25 µM | 0.27% of 330,000 active; call rule not given here;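 note: growth measured after seven days incubation then overnight dye step; 0% = bacteria only wells and 100% = bacteria with antibiotic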
Sa ugtP lethal: compounds lethal to S. aureus RN4220 ugtP deletion mutant; OD600 growth, 16 h; growth inhibition, % (test concentration not listed); 0.54% of 330,000 active; in the data active = growth inhibition above about 68%;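 note: plate controls were untreated wells for no effect and antibiotic for full effect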
Sa RN4220 lethal: kills Staphylococcus aureus RN4220 | S. aureus RN4220 growth, OD600, 16 h | inhibition, % (no concentration beside the values) | 0.33% of 330,000 active; in the data active = inhibition above about 85%;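 note: plate controls were untreated cells for no effect and reference antibiotic for full effect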
Mtb hypoxia rep: inhibitors of hypoxia-regulated fluorescent reporter in Mycobacterium tuberculosis | M. tuberculosis hypoxia-regulated fluorescent reporter, fluorescence | fluorescence inhibition, % (concentration not given with the values) | 0.1% of 300,000 active | AID 1159583; in the data active = fluorescence inhibition mostly above about 23%, no sharp cut-off; inactive = mostly below about 17%
The depositor's hits bear a star; i = inactive; u = inconclusive; x = no result given; ! = repeats disagree. Hits are enriched below; roughly 1% of the tested compounds scored in any of these assays.

SMILES	PriA SSB inh	Mtb betalactam	Sa ugtP lethal	Sa RN4220 lethal	Mtb hypoxia rep
COc1ccc(/C=C(\C#N)c2nc(-c3ccc(C)cc3)c(NC(C)=O)s2)c(OC)c1	0	x	x	x	x
O=C(Cn1ncc2c(c1=O)N(C1CC1)C(=O)CS2)NC1CCCCC1	-3	x	x	x	x
Cc1nc(C)c(C(=O)NCCNc2cc(-n3cccc3)ncn2)s1	-5	x	x	x	x
O=C(Cn1cnc2ccccc21)NCc1ccnc(-c2cccs2)c1	-15	x	x	x	x
CN(C)S(=O)(=O)c1ccc(C(=O)OCC(=O)Nc2ccc3c(c2)OCO3)cc1	7	3	5	5	21*
CC(C)CC(=O)NC(=S)Nc1ccc(S(=O)(=O)NC(C)(C)C)cc1	-9	8	87*	3	-3
Cc1ccc(N2CCCS2(=O)=O)cc1NC(=O)CCc1ccc(S(C)(=O)=O)cc1	-4	x	x	x	x
O=S(=O)(Nc1ccc(-c2ccc3nncn3n2)cc1)c1ccccc1F	-20	-6	-3	8	9
C[N+](C)(C)CCCCCC[N+](C)(C)C	-20	1	1	7	10
O=C(c1ccc(Cl)cc1)C(CN1CCCC1)c1ccccc1 (stereo not given)	6	100	87*	67	14
Cc1cc(C)cc(NC(=O)[C@H](C)Oc2cccc(Br)c2)c1	-4	x	x	x	x
NC(=O)N/N=C1/CCCC1c1ccccn1 (stereo not given)	67*	x	x	x	x
O=C(c1ccco1)N(CC1CCCO1)c1nc(-c2ccccc2)cs1 (stereo not given)	-8	2	86*	-7	-5
COCC(=O)Nc1ccc(-c2nc3cccnc3s2)cc1	-5	x	x	x	x
O=S(=O)(NCCc1ccsc1)c1ccccc1OC(F)(F)F	-24	x	x	x	x
CC(C)CC(=O)NC(=S)Nc1ccc(S(=O)(=O)N2CCN(C)CC2)cc1	-12	3	86*	3	2
O=C(CNC(=O)c1ccco1)OC(C(=O)c1ccccc1)c1ccccc1 (stereo not given)	-15	-1	4	-1	x
Cc1ccc(Nc2ccc(S(=O)(=O)N3CCOCC3)cc2[N+](=O)[O-])c(C)c1	51*	5	-5	-2	10
Cc1cc(C)cc(OCC(=O)N2N=C(C(F)(F)F)CC2(O)C(C)(C)C)c1 (stereo not given)	49*	-9	-11	-2	x
CCn1ccnc1CNC(=O)c1cc(COc2ccc(OC)c3ccccc23)on1	68*	x	x	x	x
O=c1c2ccccc2sn1-c1ccccc1	11	96	94*	84	8
c1ccc2c(-c3cc(C4CCNCC4)[nH]n3)cccc2c1	39*	16	0	2	13
CSc1ccccc1C(=O)Nc1cc(C)nn1-c1nc2c(cnn2-c2ccc(F)cc2)c(=O)[nH]1	41*	x	x	x	x
Cc1ccc(C)c(OCc2cc(C(=O)N(C)Cc3nccn3C)no2)c1	10	-13	x	x	x
COc1cccc(C(=O)NC(=S)Nc2ccccc2N2CCCCC2)c1	4	49	89*	-7	-4
SMILES	PriA SSB inh	Mtb betalactam	Sa ugtP lethal	Sa RN4220 lethal	Mtb hypoxia rep
CCCCCCOc1ccc(CN2CCN(C)CC2)cc1	-19	u	86*	0	10
O=C(CSc1ccc(-c2ccccn2)nn1)NCc1ccco1	71*	x	x	x	x
CC(=O)Nc1ccc(C2=NNC(=Nc3cccc(S(=O)(=O)N(C)C)c3)SC2)cc1	53*	11	-2	4	10
COc1ccccc1CNc1nc2nc(C)c(Cl)c(=O)n2[nH]1	-10	7	1	0	0
CCn1c(SCC(=O)NCCCc2ccccc2)nc2c(-c3ccc(C)cc3)csc2c1=O	-5	x	x	x	x
COCCN1CCCc2ccc(NS(=O)(=O)c3ccc4c(c3)CCCC4)cc21	45*	x	x	x	x
O=[N+]([O-])c1cccc(CNc2ccc3c(c2)CCC3)c1	69*	8	-4	2	11
O=C(NCc1nnc2ccc(-c3cccs3)nn12)c1n[nH]c(=O)c2ccccc12	-10	x	x	x	x
Cc1nnc(SCC2=C(C(=O)O)N3C(=O)C(NC(=O)COc4ccccc4)C3SC2)s1 (stereo not given)	-8	x	101*	100*	x
O=C(NC(Cc1ccccc1)C(=O)CCl)OCc1ccccc1 (stereo not given)	x	x	100*	101*	-7
Cc1ccc(C(=O)NNC(=O)CSc2nnc3c(n2)[nH]c2ccc(C)cc23)cc1	-16	2	-5	5	6
COC(=O)C(Cc1ccc(O)cc1)NC(=O)CC12CC3CC(CC(C3)C1)C2 (stereo not given)	-4	x	x	x	x
Cc1ccnc2c1ccc1c(C)ccnc12	98*	80	38	28	x
CS(=O)(=O)N1CCN(c2ccc(NC(=S)NC(=O)c3ccc4c(c3)OCO4)cc2)CC1	-12	-3	93*	7	-2
CCOC(=O)c1[nH]c2ccccc2c1NC(=O)CC(C)C	i	-2	-11	2	4
Cc1noc(CNC(=O)c2cccc(Oc3ccccn3)c2)n1	-3	x	x	x	x
CN(C)CCN(C(=O)c1ccc2c(c1)CCCC2)c1nc2cc3c(cc2s1)OCCO3	51*	0	6	-4	10
CCOc1ccccc1C=C1SC(=S)NC1=O	2	x	97*	95*	8
CSc1ccc(CCNC(=O)c2ccc(CS(=O)Cc3ccc(Cl)cc3)o2)cc1 (stereo not given)	-5	98	53	-2	5
Cc1oc2cc(Br)c(O)c(Br)c2c1-c1ccccc1	17	8	87*	-4	18
CC(=O)c1ccc(NC(=S)Nc2ccc(Br)c(Cl)c2)cc1	-17	94	100*	100*	7
Cc1ccccc1C(=O)C(C#N)=NNc1c(C)n(C)n(-c2ccccc2)c1=O	71	x	x	x	x
Cc1nnc(SCC(=O)NNC(=O)COc2ccc(Cl)cc2)s1	8	-6	8	2	1
Cc1ccc(NC(=O)C(=O)NCc2cccs2)c([N+](=O)[O-])c1	56*	x	x	x	x
Cc1ccc(C)c(NC(=O)CSc2ncccn2)c1	-7	x	x	x	x
NS(=O)(=O)c1ccc(NC(=O)c2ccc(Cl)c(S(=O)(=O)NCc3ccco3)c2)cc1	-1	-10	3	-2	22*
Cc1nc(-c2ccc(N=Cc3cc(Br)ccc3O)cc2)cs1	-2	x	x	x	x
CNc1nc(-c2ccccn2)nnc1-c1ccccc1	91*	93	4	0	x
O=C(Cn1c(/C=C/c2ccccc2)nc2ccccc21)NC[C@H]1CCCO1	-18	x	x	x	x
COC(=O)c1sccc1S(=O)(=O)Nc1cnn(CC2COc3ccccc3O2)c1 (stereo not given)	-3	x	x	x	x
